PubChem BioAssay AID1159580 (chemical genetic matrix, 2015)
The campaign covered roughly 5,500 compounds. About 2,000 (36%) were called active. About 18% were inconclusive and are not listed. Rule as the data show it: active = normalized growth mostly below about 0.91 (no sharp cut-off); inconclusive = no clear call, values can overlap the other calls; inactive = mostly above about 0.92. This is one part of the list.

Experiment: chemical genetic growth profiling, strain panel (AID 1159580);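 also: tested at 20 µM; growth read once vehicle control cultures reached saturation at 30 °C; 1 = growth at the plate median or of vehicle wells; lower values mean less growth of the strain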
Conditions: S. cerevisiae deletion strains, growth OD
[1] = locus YAR019C, strain CDC15, stronger effect = lower value
[2] = locus YBL105C, strain PKC1, stronger effect = lower value
[3] = locus YBR135W, strain CKS1, stronger effect = lower value
[4] = locus YBR136W, strain MEC1, stronger effect = lower value
[5] = locus YBR160W, strain CDC28, stronger effect = lower value
[6] = locus YDL017W, strain CDC7, stronger effect = lower value
[7] = locus YDL028C, strain MPS1, stronger effect = lower value
[8] = locus YDL101C, strain DUN1, stronger effect = lower value
[9] = locus YDL108W, strain KIN28, stronger effect = lower value
[10] = locus YDL132W, strain cdc53, stronger effect = lower value
[11] = locus YDL214C, strain PRR2, stronger effect = lower value
[12] = locus YDR052C, strain DBF4, stronger effect = lower value
[13] = locus YDR054C, strain cdc34, stronger effect = lower value
[14] = locus YDR226W, strain ADK1, stronger effect = lower value
[15] = locus YDR477W, strain SNF1, stronger effect = lower value
[16] = locus YER123W, strain YCK3, stronger effect = lower value
[17] = locus YER133W, strain GLC7, stronger effect = lower value
[18] = locus YFL009W, strain cdc4, stronger effect = lower value
[19] = locus YFL029C, strain CAK1, stronger effect = lower value
[20] = locus YFR003C, strain YPI1, stronger effect = lower value
[21] = locus YFR019W, strain FAB1, stronger effect = lower value
[22] = locus YFR028C, strain CDC14, stronger effect = lower value
[23] = locus YGR040W, strain KSS1, stronger effect = lower value
[24] = locus YGR052W, strain FMP48, stronger effect = lower value
[25] = locus YGR092W, strain DBF2, stronger effect = lower value
[26] = locus YHR030C, strain SLT2, stronger effect = lower value
[27] = locus YHR079C, strain IRE1, stronger effect = lower value
[28] = locus YHR082C, strain KSP1, stronger effect = lower value
[29] = locus YHR205W, strain SCH9, stronger effect = lower value
[30] = locus YIL147C, strain SLN1, stronger effect = lower value
[31] = locus YJL095W, strain BCK1, stronger effect = lower value
[32] = locus YJL128C, strain PBS2, stronger effect = lower value
[33] = locus YJL157C, strain FAR1, stronger effect = lower value
[34] = locus YJR016C, strain ILV3, stronger effect = lower value
[35] = locus YJR066W, strain TOR1 (second series), stronger effect = lower value
[36] = locus YJR066W, strain TOR1, stronger effect = lower value
[37] = locus YKL048C, strain ELM1, stronger effect = lower value
[38] = locus YKL067W, strain YNK1, stronger effect = lower value
[39] = locus YKL101W, strain HSL1, stronger effect = lower value
[40] = locus YKL193C, strain SDS22, stronger effect = lower value
[41] = locus YKL203C, strain TOR2, stronger effect = lower value
[42] = locus YLR113W, strain HOG1, stronger effect = lower value
[43] = locus YLR133W, strain CKI1, stronger effect = lower value
[44] = locus YLR403W, strain SFP1, stronger effect = lower value
[45] = locus YML070W, strain DAK1, stronger effect = lower value
[46] = locus YMR001C, strain CDC5, stronger effect = lower value
[47] = locus YMR205C, strain PFK2 (second series), stronger effect = lower value
[48] = locus YMR277W, strain FCP1, stronger effect = lower value
[49] = locus YNL006W, strain LST8, stronger effect = lower value
[50] = locus YNL020C, strain ARK1, stronger effect = lower value
[51] = locus YNL161W, strain CBK1, stronger effect = lower value
[52] = locus YNL183C, strain NPR1, stronger effect = lower value
[53] = locus YNL207W, strain RIO2, stronger effect = lower value
[54] = locus YNL222W, strain SSU72, stronger effect = lower value
[55] = locus YNL307C, strain MCK1 (second series), stronger effect = lower value
[56] = locus YOL078W, strain AVO1, stronger effect = lower value
[57] = locus YOL136C, strain PFK27, stronger effect = lower value
[58] = locus YOR061W, strain CKA2, stronger effect = lower value
[59] = locus YOR119C, strain RIO1, stronger effect = lower value
[60] = locus YOR231W, strain MKK1, stronger effect = lower value
[61] = locus YOR329C, strain SCD5, stronger effect = lower value
[62] = locus YPL031C, strain PHO85, stronger effect = lower value
[63] = locus YPL153C, strain RAD53, stronger effect = lower value
[64] = locus YPL204W, strain HRR25, stronger effect = lower value
[65] = locus YPL209C, strain IPL1, stronger effect = lower value
[66] = locus YPL256C, strain CLN2, stronger effect = lower value
[67] = locus YPR025C, strain CCL1, stronger effect = lower value
[68] = locus YPR106W, strain ISR1, stronger effect = lower value
[69] = locus YPR111W, strain DBF20, stronger effect = lower value
[70] = strain NNK1, stronger effect = lower value
[71] = strain TSCII, stronger effect = lower value

Measured: normalized growth

O=C(NNc1ccccc1)c1cc(-c2ccc(Cl)cc2)oc1C(F)(F)F
active: [15] 0.615 | [16] 0.522 | [17] 0.629 | [23] 0.622 | [24] 0.38 | [25] 0.434 | [26] 0.289 | [28] 0.5 | [31] 0.293 | [36] 0.456 | [37] 0.762 | [38] 0.686 | [39] 0.521 | [41] 0.636 | [42] 0.234 | [43] 0.678 | [44] 0.653 | [45] 0.465 | [47] 0.667 | [50] 0.683 | [55] 0.549 | [59] 0.684 | [60] 0.46 | [62] 0.443 | [63] 0.339 | [64] 0.58 | [66] 0.492
inactive: [1] 0.947 | [2] 0.952 | [3] 0.934 | [4] 0.952 | [5] 0.942 | [6] 0.949 | [7] 0.957 | [8] 0.973 | [9] 0.95 | [10] 0.953 | [11] 0.714 | [12] 0.956 | [13] 0.94 | [14] 0.951 | [18] 0.958 | [19] 0.943 | [20] 0.958 | [21] 0.779 | [22] 0.942 | [27] 0.541 | [29] 0.624 | [30] 0.96 | [32] 0.975 | [33] 0.75 | [34] 0.95 | [35] 0.66 | [40] 0.954 | [46] 0.942 | [48] 0.953 | [49] 0.96 | [51] 0.944 | [52] 0.697 | [53] 0.959 | [54] 0.931 | [56] 0.952 | [57] 0.727 | [58] 0.795 | [61] 0.957 | [65] 0.926 | [67] 0.951 | [68] 0.933 | [69] 0.931 | [70] 0.939 | [71] 0.95

O=C(Nc1ccncc1)c1cc(-c2ccccc2)oc1C(F)(F)F
active: [42] 0.843
inactive: [1] 0.99 | [2] 0.985 | [3] 0.991 | [4] 0.988 | [5] 0.983 | [6] 0.991 | [7] 0.993 | [8] 0.992 | [9] 0.991 | [10] 0.979 | [11] 0.953 | [12] 0.989 | [13] 0.981 | [14] 0.989 | [15] 0.973 | [16] 0.946 | [17] 0.976 | [18] 0.99 | [19] 0.984 | [20] 0.99 | [21] 0.993 | [22] 0.984 | [23] 0.962 | [24] 1 | [25] 0.949 | [26] 1 | [27] 0.941 | [28] 1.01 | [29] 0.998 | [30] 0.994 | [31] 0.991 | [32] 0.958 | [33] 0.952 | [34] 0.988 | [35] 0.937 | [36] 1.03 | [37] 0.976 | [38] 0.968 | [39] 0.977 | [40] 0.988 | [41] 1.04 | [43] 0.975 | [44] 0.987 | [45] 0.951 | [46] 0.996 | [47] 0.973 | [48] 0.993 | [49] 0.992 | [50] 0.985 | [51] 0.982 | [52] 0.965 | [53] 0.98 | [54] 0.977 | [55] 0.976 | [56] 0.988 | [57] 0.953 | [58] 0.991 | [59] 1.03 | [60] 0.908 | [61] 0.998 | [62] 0.964 | [63] 0.959 | [64] 0.953 | [65] 0.976 | [66] 0.868 | [67] 0.99 | [68] 0.979 | [69] 0.98 | [70] 0.993 | [71] 0.989
